Test systems include NCI-H23 lung; NCI-H226 lung; NCI-H322M lung; HOP-62 NSCLC; NCI-H460 lung; HOP-92 NSCLC; NCI-H522 lung; A549/ATCC NSCLC; 786-0 renal; COLO 205 colon; DU-145 prostate; K-562 leukemia; MALME-3M melanoma; MDA-MB-231 breast; RXF 393 renal; SF-268 CNS; SF-295 CNS; SF-539 CNS; UACC-257 melanoma; M14 melanoma.
Common to all, as to assay: NCI-60 one-dose screen, 48 h (100 = growth as untreated, 0 = no growth, -100 = all killed)
What all share (conditions): 10 µM unless noted

About 83,000 compounds went through this panel and 20% of them were active in at least one assay; those are over-represented in the sample as a whole.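 In brief: 96-well plates, 48 h treatment, single concentration, percent growth endpoint.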 Values without a mark were called inactive. The source made the active and inactive calls. How the source made its calls: active means growth percent below 10; inactive means the rest.

Regarding `N=C(N)c1ccc(-c2ccc(-c3ccc(-c4cccs4)s3)s2)cc1`, the growth with NCI-H23 lung was 98.8%; in the assay with NCI-H226 lung it was 93.4%; with NCI-H322M lung, 43%; with HOP-62 NSCLC, 93.8%; in the assay on NCI-H460 lung, 21.7%; with HOP-92 NSCLC, 54.6%. The growth with NCI-H522 lung was 100%; in the assay on A549/ATCC NSCLC, 14%; with 786-0 renal it was 89.9%; in the assay with COLO 205 colon it was 102%; with DU-145 prostate, 90.4%; in the assay with K-562 leukemia it was 58%. The growth was 85% with MALME-3M melanoma; 81.1% in the assay with MDA-MB-231 breast; 80.7% in the assay with RXF 393 renal; 93.5% in the assay with SF-268 CNS; 101% with SF-295 CNS; 88.5% in the assay on SF-539 CNS. Moreover, the growth in the assay with UACC-257 melanoma was 99.3%; in the assay on M14 melanoma it was 100%.

Regarding `C=C(C)[C@@H]1CC[C@]2(C(=O)O)CC[C@]3(C)[C@H](CC[C@@H]4[C@@]5(C)C[C@@H](CC#Cc6ccc(C(F)(F)F)cc6)[C@H](O)C(C)(C)[C@@H]5CC[C@]43C)[C@@H]12`, the growth in the assay on NCI-H23 lung was 2.55% (active); in the assay on NCI-H226 lung, 3.81% (active); with NCI-H322M lung, 35.2%; in the assay with HOP-62 NSCLC, 10%; with NCI-H460 lung it was 15.1%; in the assay with HOP-92 NSCLC, -16.9% (active). Besides, the growth in the assay on NCI-H522 lung was -19.1% (active); in the assay on A549/ATCC NSCLC it was 10.3%; in the assay with 786-0 renal, 19.2%; in the assay on COLO 205 colon, 21.1%; in the assay on DU-145 prostate it was 22.6%; in the assay with K-562 leukemia, 7.68% (active). Further, the growth with MALME-3M melanoma is -43.3% (active); with MDA-MB-231 breast, -10% (active); in the assay on RXF 393 renal it was -34.4% (active); in the assay with SF-268 CNS, 12.6%; in the assay on SF-295 CNS, -21.6% (active); in the assay with SF-539 CNS, -59.5% (active). The growth was 7.33% (active) in the assay with UACC-257 melanoma and -51.7% (active) in the assay with M14 melanoma.

With `CCCCC(CC)OC(=O)C(Br)CC` (stereo not given), the growth in the assay on NCI-H23 lung is 92.7%; in the assay with NCI-H226 lung, 108%; with NCI-H322M lung it was 101%; with HOP-62 NSCLC it was 111%; in the assay with NCI-H460 lung, 109%; with HOP-92 NSCLC it was 95.8%. The growth with NCI-H522 lung is 103%; in the assay on A549/ATCC NSCLC it was 103%; in the assay on 786-0 renal it was 98.4%; with COLO 205 colon, 111%; with DU-145 prostate, 107%; in the assay on K-562 leukemia it was 83.8%. Also, the growth was 99.9% with MALME-3M melanoma; 112% in the assay on MDA-MB-231 breast; 114% in the assay with RXF 393 renal; 98.1% in the assay on SF-268 CNS; 97.5% in the assay with SF-295 CNS; 98.7% in the assay on SF-539 CNS. Also, the growth in the assay on UACC-257 melanoma is 104%; in the assay with M14 melanoma, 101%.

As for `COc1cc(-c2nn(C(=O)NS(=O)(=O)c3ccccc3)cc2-c2ccncc2)ccc1Cl`, the growth was 88.1% in the assay on NCI-H23 lung; 66.9% with NCI-H226 lung; 97.2% in the assay on NCI-H322M lung; 58.9% with HOP-62 NSCLC; 103% with NCI-H460 lung; 28.3% with HOP-92 NSCLC. The growth is 77% in the assay on NCI-H522 lung; 71.9% with A549/ATCC NSCLC; 71.4% in the assay on 786-0 renal; 70.6% in the assay on COLO 205 colon; 91.8% in the assay on DU-145 prostate; 101% in the assay with K-562 leukemia. In addition, the growth in the assay on MALME-3M melanoma was 87.3%; with MDA-MB-231 breast it was 70.5%; in the assay on RXF 393 renal, 63%; in the assay on SF-268 CNS, 58.6%; in the assay with SF-295 CNS, 85.1%; with SF-539 CNS, 74.8%. In addition, the growth in the assay on UACC-257 melanoma was 89.1%; with M14 melanoma, 78.4%.

With `O=S(=O)(NCCCNc1nccc(-n2ccc3cccnc32)n1)c1cccc(C(F)(F)F)c1`, the growth in the assay on NCI-H23 lung is 108%; in the assay on NCI-H226 lung it was 104%; in the assay with NCI-H322M lung it was 106%; in the assay with HOP-62 NSCLC it was 112%; with NCI-H460 lung, 104%; in the assay on HOP-92 NSCLC, 106%. In addition, the growth was 98.1% in the assay with NCI-H522 lung; 101% with A549/ATCC NSCLC; 102% in the assay with 786-0 renal; 108% in the assay with COLO 205 colon; 101% in the assay on DU-145 prostate; 100% in the assay with K-562 leukemia. For the same molecule, the growth is 112% with MALME-3M melanoma; 106% in the assay with MDA-MB-231 breast; 103% with RXF 393 renal; 95.5% with SF-268 CNS; 112% in the assay on SF-295 CNS; 109% in the assay on SF-539 CNS. In addition, the values for the growth in the assay on UACC-257 melanoma and in the assay with M14 melanoma were 108% and 107%, respectively.

As for `Cc1cc(N)n(S(=O)(=O)c2oc(-c3ccccc3)nc2C#N)n1`, the growth in the assay on NCI-H23 lung was 90.3%; in the assay with NCI-H226 lung, 89.6%; with NCI-H322M lung, 98.4%; in the assay with HOP-62 NSCLC it was 95%; in the assay with NCI-H460 lung, 106%; in the assay with HOP-92 NSCLC it was 91.5%. The growth is 24.4% with NCI-H522 lung; 95.3% in the assay with A549/ATCC NSCLC; 90.1% in the assay with 786-0 renal; -34% (active) in the assay on COLO 205 colon; 103% in the assay with DU-145 prostate; 7.1% (active) with K-562 leukemia. Besides, the growth in the assay with MALME-3M melanoma is -49% (active); in the assay on MDA-MB-231 breast, 94.1%; in the assay on RXF 393 renal it was 92.3%; in the assay on SF-268 CNS, 103%; with SF-295 CNS, 101%; in the assay with SF-539 CNS it was 108%. Moreover, the growth with UACC-257 melanoma is 101%; in the assay with M14 melanoma it was 84.5%.

The record behind these values is PubChem BioAssay (NCI).
